103 molecules from PubChem BioAssay AID1259343 (VanderVen Lab, College of Veterinary Medicine, Cornell …, 2017) can be followed below.

Structures are written as SMILES. The campaign covered roughly 6,200 compounds. About 2,900 (47%) were called active. Rule as the data show it: active = inhibition above about 50%; inactive = the rest. So high a share suggests a set chosen from earlier hits. The list shows a part of the results.

This assay is described as follows: Mycobacterium tuberculosis growth inhibition, primary screen (AID 1259343). The note with it: inhibition: at 10 µM, hits give high values; outcome: 10 uM.
For orientation: inhibition means the drop in the measured response relative to a control, in per cent. In the case of `c1cc(NC2CCCCCCC2)cc(-n2ccnc2)c1`, the inhibition was 56% (active).
Regarding `Cc1ccc(NC(=O)N(C)Cc2ccccc2F)cc1Cl`, the inhibition was 4.94% (inactive).
The value for `CN(Cc1ccc(F)cc1)Cc1nc(Cc2ccccc2Cl)no1` was 89.3% (active); that for `Cc1cccc(CC(=O)N(C)CC2Cc3ccccc3O2)c1` (stereo not drawn) was 21% (inactive).
In the case of `O=S(=O)(c1cc(Br)ccc1Br)N1CCCc2ccccc21`, the inhibition was 7.14% (inactive).
The value for `O=C(Cc1csc(COc2ccc(Cl)cc2)n1)NC12CC3CC(CC(C3)C1)C2` was 49.5% (inactive).
Turning to `CCc1nnsc1C(=O)Nc1cc(F)c(N2CCCC2)c(F)c1`, the inhibition is 37.1% (inactive).
Then `Cc1cc(=O)[nH]c(-n2nc(-c3cccs3)cc2NC(=O)c2cccs2)n1`, with 98.9% (active); and `Nc1nc(-c2ccc(I)cc2)cs1`, with “inactive”.
Then `COc1cccc(C(=O)Nc2nc(-c3ccccc3)cs2)c1`, with 71.2% (active).
Then `O=S(c1ccccc1)c1ccc2nnnn2n1` (stereo not drawn), with -44% (inactive); and `CCN1CCc2c(sc3nc(C4CCCCC4)nc(N4CCNCC4)c23)C1`, with 50.1% (active); and `OCc1ccccc1-c1ccc(-c2nc(CCc3ccccc3)no2)cn1`, with 75.2% (active).
Turning to `O=C(Cc1cc(-c2cc3ccccc3o2)on1)NCc1ccco1`, the inhibition was 91.1% (active).
The value for `Cc1nc(-c2c[nH]c(C(=O)N(C)C3CCC(C)CC3)c2)cs1` (stereo not drawn) was 29.5% (inactive); that for `N#Cc1ccc(NC(=O)Cc2cccc(C(F)(F)F)c2)cc1Cl` was 8.71% (inactive); that for `CC(NC(=O)c1cc2c(s1)-c1ccccc1OC2)c1ccc(Br)cc1` (stereo not drawn) was -1.38% (inactive).
Then `O=S(=O)(Nc1cnc(-c2ccccc2)nc1)c1ccc(F)c(F)c1`, with 58.3% (active); and `COc1cc(C(C)=O)ccc1Oc1cnccn1`, with 3.02% (inactive); and `Cc1cc2cc(NC(=O)c3ccc(CN4CC[C@H](O)C4)cc3)ccc2o1`, with 91.8% (active).
As to `Cc1[nH]n(-c2nc3ccccc3s2)c(=O)c1C=NC(C)c1ccccc1` (stereo not drawn), the inhibition was 86.9% (active).
As for `COc1ccc2c(c1)CC(C(=O)N(C)Cc1ccco1)CO2` (stereo not drawn), the inhibition was -34.5% (inactive).
Then `Cc1ccc(-n2cc(CNCCc3ncc(C)[nH]3)c(-c3ccc(F)cc3)n2)cc1`, with 93% (active).
Take `Clc1ccc(CSc2nnc(-c3ccco3)o2)cc1Cl`: the inhibition is 88% (active).
The value for `CCNC(=O)NC(=O)CSc1nnc(Nc2ccc(CC)cc2)s1` was 66.4% (active).
The value for `CC(C)c1ccc(S(=O)(=O)c2ccc(Cl)cc2)cc1` was -10.2% (inactive).
The value for `Cc1nc2cc(NC(=O)C3CCCN(C(=O)OC(C)(C)C)C3)ccc2o1` (stereo not drawn) was 82.6% (active); that for `CCc1cc(=O)[nH]c(-n2nc(C)cc2NC(=O)C2CC(=O)N(c3ccccc3)C2)n1` (stereo not drawn) was 101% (active); that for `COc1ccc(CN(C)C(=O)NCC2Cc3ccccc3O2)cc1` (stereo not drawn) was -43.1% (inactive).
As to `CCNCC#CCOc1ccc(C)c(C)c1`, the inhibition was -6.66% (inactive).
Then `COc1ccc(C(=O)C=Cc2cccc(O)c2)cc1F`, with 87.2% (active).
The value for `Cn1cccc1C(=O)NS(=O)(=O)c1ccc(C#N)c(Cl)c1` was 15% (inactive).
The value for `O=C(O)COc1ccccc1-c1nc(-c2ccccc2)c(-c2ccccc2)[nH]1` was 13.8% (inactive); that for `O=C1NC(=S)NC(=O)C1=Cc1ccc(OCc2ccc(Cl)cc2)cc1` was 97.1% (active); that for `Cc1ccc(-c2noc(CC#N)n2)cc1` was 77.1% (active).
For the molecule `COc1ccc(CC2CCN(S(=O)(=O)c3ccc(Cl)cc3)CC2)cc1`, the inhibition was 56.9% (active).
The value for `O=C(c1ccc(F)c(F)c1F)N1CCC(Cc2ccc(-n3cccc3)cc2)CC1` was 56.5% (active).
The value for `Cc1ccc(C(=O)N=c2sccn2Cc2ccc(C(=O)NC(C)c3ccccc3)cc2)cc1` (stereo not drawn) was -8.44% (inactive); that for `Cc1cc(=O)[nH]c(-n2nc(C)cc2NC(=O)C(C)(C)Oc2ccc(Cl)cc2)n1` was 101% (active); that for `Fc1c(F)c(F)c(N2CCNCC2)c(F)c1F` was -14.9% (inactive).
The value for `O=c1[nH]c(=S)[nH]c2sccc12` was -6.61% (inactive); that for `O=c1[nH]c2ccc(S(=O)(=O)Nc3ccc(Cl)cc3Cl)cc2s1` was 19% (inactive).
With `CCc1ccccc1NS(=O)(=O)c1cc(Cl)cnc1N`, the inhibition was 1.41% (inactive).
The value for `C(=NNc1ccccc1)c1cnn(-c2ccccc2)c1` was 94.4% (active); that for `CC(C)CCOc1ncnc2c1sc1nc3c(cc12)COC(C)(C)C3` was 63.6% (active); that for `O=C(CCS(=O)(=O)c1ccccc1F)Nc1ccc(I)cc1` was 80.2% (active).
Then `CC(C)c1ccc(NS(=O)(=O)C2CC2)cc1`, with 30.9% (inactive); and `CCn1cnnc1CCNS(=O)(=O)NCc1ccccc1`, with -1.72% (inactive).
The value for `COc1ccc(COc2ccccc2NC(C)=O)cc1Br` was 36.3% (inactive); that for `CCN(CC(=O)Nc1c(Cl)cccc1Cl)C(=O)CCn1c(=O)oc2cc(Cl)ccc21` was -5.97% (inactive).
With `NC(=S)Nc1ccc(F)c(Cl)c1`, the inhibition is 4.04% (inactive).
The value for `Cc1cc(NC(=O)COc2ccc(C3=CCN(C(N)=O)CC3)cc2)ccc1Br` was -21.6% (inactive); that for `CN(CCNc1ccc2c(c1)C(=O)CCC2)c1ccccc1` was 75.6% (active); that for `O=C(Cc1ccc2c(c1)CCC2)NCCc1ccc2c(c1)OCCO2` was 37.8% (inactive).
The value for `CNS(=O)(=O)Cc1ccc(CNc2ccc(C(F)(F)F)cn2)cc1` was 50.3% (active).
The value for `CNC(=O)Cc1noc(-c2cc3c(s2)CCCCCC3)n1` was 43.5% (inactive); that for `O=c1c(-c2ccccc2)c1-c1ccccc1` was 86.5% (active); that for `COc1cccc(-c2cc(C(=O)O)nc3cc(-c4ccc(Cl)cc4)nn23)c1` was 59.4% (active).
Take `CC(C)(C)C(=O)NC(=S)NCc1ccccc1`: the inhibition was 87% (active).
Then `CC(C)C(=O)Nc1ccc(Sc2nncs2)cc1`, with 89.1% (active); and `O=c1[nH]c(CN2CCCC2c2cccs2)nc2scc(-c3ccco3)c12` (stereo not drawn), with 85% (active); and `COCc1cccc(C(=O)Nc2ccc(C(C)(C)C)cc2)c1`, with 60.8% (active).
Then `CC(=NNC(N)=S)c1ccc2c(c1)OCCO2`, with 69% (active); and `CCOC(=O)COc1ccc(C)cc1C(=O)c1cnc2c(c1)COc1ccccc1-2`, with 61.1% (active).
Then `Oc1ccc(C=NNc2ncnc3scc(-c4ccccc4)c23)c(O)c1`, with 12.7% (inactive); and `CN(Cc1csc(-c2ccccc2)n1)Cc1nc(Cc2cccc(F)c2)no1`, with 90.6% (active); and `Clc1ccc(-c2csc3ncnc(Sc4nnnn4C4CC4)c23)cc1`, with -14.2% (inactive).
On to `O=C(NNC(=O)C12CC3CC(CC(C3)C1)C2)c1sccc1-n1cccc1`, for which the inhibition was 61.1% (active).
The value for `CCCC(C)NC(=O)CSc1nnc(Nc2ccc(CC)cc2)s1` (stereo not drawn) was 84.9% (active); that for `CC(=O)Oc1cccc2c1C(=O)c1c(OC(C)=O)cc(C(=O)O)cc1C2=O` was 77.5% (active); that for `COc1c(N2CCNC(C)C2)c(F)cc2c(=O)c(C(=O)O)cn(C3CC3)c12` (stereo not drawn) was 98% (active).
The value for `Cc1ccsc1C=NNc1ncnc2sc(C)c(C)c12` was 66.9% (active).
As for `COC(=O)C(Nc1ccc(OC)cc1)(c1cc(OC)c(O)c(OC)c1)C(F)(F)F` (stereo not drawn), the inhibition was 84% (active).
Then `Fc1ccc(OCc2nc(CSc3nnnn3C3CC3)cs2)cc1`, with 4.6% (inactive); and `COc1cccc(Oc2cncnc2-c2ccc(OC)cc2O)c1`, with 76.5% (active).
The value for `CCOc1ccc(-c2ccnc(N3CCN(C(=O)C(=O)OC)CC3)n2)cc1` was 53.2% (active); that for `CN(Cc1ccsc1)C(=O)Nc1ccc(C(F)(F)F)cc1` was 44.2% (inactive); that for `c1ccc2oc(CN3CCC(c4nc5ccccc5s4)CC3)nc2c1` was -16% (inactive).
Then `Cc1ccc(OCC(O)Cn2nnc3ccccc3c2=O)cc1` (stereo not drawn), with 35% (inactive).
On to `O=c1[nH]n2c(=O)c3ccccc3nc2c2ccccc12`, for which the inhibition is 86% (active).
On to `COc1cccc(-c2cc(C(=O)O)nc3cc(C(C)(C)C)nn23)c1`, for which the inhibition was 100% (active).
Then `O=C(Nc1cccc(-c2cccc(F)c2)c1)C1CCN(CC2CCOC2)CC1` (stereo not drawn), with 19.5% (inactive).
Then `CCOc1ccc(NC(=O)N2CCC(Cc3ccc4c(c3)OCO4)CC2)cc1`, with 64% (active); and `Cc1ccc(Sc2ccc(NC(=O)C3=COCCO3)cc2)cc1C`, with 33.3% (inactive).
The value for `O=C(Nc1ccc(-c2ccccc2)cc1)N[C@@H](Cc1ccccc1)C(=O)N1CCC(C(=O)N2CCCCC2)CC1` was 76.3% (active).
Regarding `O=c1oc(-c2ccco2)nc2ccc(Br)cc12`, the inhibition was 41.6% (inactive).
Then `O=c1c(Oc2ccccc2)coc2cc(O)ccc12`, with 88.5% (active).
Then `OCC1(CO)COC(c2ccccc2)=N1`, with 56.2% (active).
Then `COc1ccccc1CC(=O)NC1CCSc2ccccc21` (stereo not drawn), with -22.7% (inactive).
In the case of `CCCc1nc(N2CC[C@@H](c3ccc4ccccc4c3)[C@H](O)C2)no1`, the inhibition is 23% (inactive).
`Cc1ccc(-n2c(-c3ccc(Cl)cc3)cc(C(=O)N3CCN(c4cccc(Cl)c4)CC3)c2C)cc1`: the inhibition was 33.6% (inactive).
For the molecule `O=C(O)c1ccc(CN2CCc3cc(-n4cccn4)cnc32)cc1`, the inhibition is 26.6% (inactive).
Then `O=c1c2ccccc2nnn1CSc1ccc(F)cc1`, with 72.2% (active); and `O=c1ccc(-c2cccc([N+](=O)[O-])c2)nn1Cc1c(F)cccc1Cl`, with 21.1% (inactive).
The value for `CC1Cc2cc(-c3cc(CC(=O)NCCC4=CCCCC4)no3)ccc2O1` (stereo not drawn) was 73.2% (active).
In the case of `O=C1/C(=C/c2csnn2)CCOc2cc(Br)ccc21`, the inhibition is 32.8% (inactive).
As for `Cc1cccc(C(=O)O)c1O`, the inhibition is 23.2% (inactive).
For the molecule `CN=c1scc(-c2ccccc2F)n1N=Cc1cccc(F)c1`, the inhibition is 98.1% (active).
Then `COc1cccc(-c2cnnc(NCc3ccccc3OC)n2)c1`, with 21.6% (inactive).
Turning to `Cc1ccc(CNC(=O)c2ccc(Br)o2)cc1F`, the inhibition is 16.3% (inactive).
On to `Cc1ccccc1C(C)NS(=O)(=O)c1ccc(Cl)cc1` (stereo not drawn), for which the inhibition was 17.3% (inactive).
Then `COC(=O)C(C)OC(=O)c1c[nH]c2cc(Br)c(Br)cc12` (stereo not drawn), with 24.9% (inactive).
In the case of `O=C(Nc1nc2ccc3ccccc3c2s1)c1ccccc1`, the inhibition was 61.4% (active).
